Screening data as filed in PubChem BioAssay.
Shown are actives, neighbours in structure and some others; about 2.3% of the full set was active somewhere.
Mcl-1 Bim block: inhibitors of Bim-Mcl-1 interaction, human. 190,000 compounds, 0.1% hits. Q07820. AID 1009. Bead-based flow cytometry, Bim peptide-Mcl-1 binding. inhibition, % at 10 µM; in the data active means inhibition above about 40%;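 further: 0% = no compound tracer wells and 100% = peptide blocker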
Target sequence (Q07820 whole entry, looked up): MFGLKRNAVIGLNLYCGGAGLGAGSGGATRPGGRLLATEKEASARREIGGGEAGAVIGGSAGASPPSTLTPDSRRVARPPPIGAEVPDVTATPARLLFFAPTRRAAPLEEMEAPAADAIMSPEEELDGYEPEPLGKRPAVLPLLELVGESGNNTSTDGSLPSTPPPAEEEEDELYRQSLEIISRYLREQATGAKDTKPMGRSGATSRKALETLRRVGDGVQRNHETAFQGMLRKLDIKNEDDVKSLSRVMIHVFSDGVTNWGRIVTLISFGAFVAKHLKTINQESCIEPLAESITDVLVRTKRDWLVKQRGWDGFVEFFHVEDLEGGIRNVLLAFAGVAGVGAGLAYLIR
Mcl1 Noxa PPI: disrupts binding of human Mcl-1 to Noxa peptide; TR-FRET Mcl-1/Noxa peptide binding, 2 h; 220,000 compounds, 1.5% hits; inhibition, % at 21.7 µM; Q07820;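 active means compounds that cut the protein-peptide binding signal by more than 50% relative to plate controls in a single-dose test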;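 further: His-tagged Mcl-1 with rhodamine Noxa BH3 peptide and terbium anti-His antibody; 0% = Mcl-1 plus Noxa peptide wells and 100% = peptide-only wells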
GLD-1 TGE inh: GLD-1-TGE RNA interaction inhibition (C. elegans) | Q17339 | purified GLD-1 + fluorescein TGE RNA, fluorescence polarization | inhibition, % at 5.96 µM | 320,000 compounds, 0.44% hits | AID 2280;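 active means percent inhibition above a per-plate cutoff, the plate mean of test compounds plus 3 SD, cut at about 30% in these data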;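 further: 0% = DMSO wells with GLD-1 and probe and 100% = wells lacking GLD-1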
Mcl1 Bid PPI: disrupts binding of human Mcl-1 to Bid peptide | TR-FRET Mcl-1/Bid-Dy647 peptide binding, 1536-well | AID 1021 | 220,000 compounds, 0.97% hits | inhibition, % at 21.7 µM;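 active means compounds that cut the binding signal by more than half at the single screening dose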;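 further: His-tagged Mcl-1 with europium anti-His antibody binding Bid BH3 peptide; 0% = Mcl-1 plus peptide wells and 100% = peptide-only wells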
Bcl-xL primary: blocks human Bcl-xL binding to Bim BH3 peptide | GST-Bcl-xL / FITC-Bim BH3 peptide fluorescence polarization | 320,000 compounds, 0.7% hits | Q07817 | AID 2129 | inhibition, % at 10.9 µM;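 active means inhibition above the mean of all tested compounds plus 3 SD, cutoff set per campaign, cut at about 30% in these data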;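 further: 0% = DMSO wells and 100% = unlabeled Bim-BH3 peptide competitor; inhibitors lower millipolarization by displacing the labeled peptide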
Target sequence (Q07817 whole entry, looked up): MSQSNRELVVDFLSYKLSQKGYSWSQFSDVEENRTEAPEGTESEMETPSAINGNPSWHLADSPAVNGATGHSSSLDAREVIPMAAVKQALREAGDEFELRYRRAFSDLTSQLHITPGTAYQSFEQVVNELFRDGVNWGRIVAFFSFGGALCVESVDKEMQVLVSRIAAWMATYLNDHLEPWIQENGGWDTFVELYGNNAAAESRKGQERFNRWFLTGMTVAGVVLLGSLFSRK
MCL1 BIM primary: disrupts human MCL1 binding to BIM-BH3 peptide. inhibition, % at 10.9 µM. Q07820. 320,000 compounds, 0.68% hits. GST-MCL1 / FITC-Bim-BH3 fluorescence polarization. AID 2057;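 active means inhibition above the mean inhibition of all tested compounds plus 3 SD, set per campaign, cut at about 40% in these data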;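 further: 0% = DMSO wells and 100% = unlabeled Bim-BH3 peptide control; higher means more loss of mP so more displacement of Bim peptide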
* hit, by the source's call; / = not tested or not shown; ! = not active in a repeat.

SMILES	Mcl-1 Bim block	Mcl1 Noxa PPI	GLD-1 TGE inh	Mcl1 Bid PPI	Bcl-xL primary	MCL1 BIM primary
CCCONC(=O)Nc1ccccc1[N+](=O)[O-]	-4	-9	3	66*	2	0
O=C(CSCCOc1ccccc1)NCc1ccncc1	/	-9	-3	-12	-1	-3
O=C(Nc1ccc(F)cc1)Nc1ccc(Oc2ncnc3cc(Cl)ccc23)nc1	/	-19	7	92*	1	3
COc1ccccc1NC(c1cccnc1)c1ccc2cccnc2c1O (stereo not drawn)	0	51*	7	8	13	18
CCN(CC)c1ccc(NC(=O)C2CC3CCC2C3)cc1 (stereo not drawn)	0	67*	-4	9	1	7
Cc1ccc2sc(NNC(=O)c3cc(=O)c4ccccc4o3)nc2c1C	1	66*	0	-25	2	15
Cn1c(N)nc2nc(CCc3ccccc3)c(=O)[nH]c2c1=O	/	/	30	/	40*	41*
Cc1cc(C)c2c(NC(=S)Nc3ccccc3)n[nH]c2n1	1	60*	-2	-37	10	13
Cc1ccc(C)c(N2CCN(C(=O)CN3C(=S)NC(C)(C)CC3C)CC2)c1 (stereo not drawn)	-1	15	9	-35	4	7
O=C1NC2(CCCCCC2)C(=O)N1Cc1ccccc1	/	/	-5	/	-5	-2
CCOCCCNC(=O)c1cn(CC)c2ccc(S(=O)(=O)N3CCC(C)CC3)cc2c1=O	/	/	1	/	37*	15
Cc1ccc(S(=O)(=O)N2CCC(C(=O)NNC(=O)c3cccnc3)CC2)cc1	-2	3	-6	-8	3	-1
CCc1nnc(NC(=O)CSc2ccc(-c3nc4ccc(C)cc4[nH]3)cn2)s1	-3	58*	2	31	2	-5
Cc1ccc(NS(=O)(=O)c2cccc(C(=O)Nc3c(C)n(C)n(-c4ccccc4)c3=O)c2)cc1	/	13	-2	9	4	4
O=C(Nc1ccccc1[N+](=O)[O-])C1=C(O)CCn2c1nc1ccccc12	6	72*	6	24	2	17
O=C1NNC(c2ccccc2)=N/C1=C\c1ccco1	/	65*	-1	31	17	25
Cc1cccc(Cn2c(C(C)O)nc3ccccc32)c1 (stereo not drawn)	-1	-25	-3	-27	5	-6
O=C(c1cc(-c2cccc(Cl)c2)nc2ccccc12)N1CCCC1	/	/	-1	/	5	5
CC(NC(=O)COc1ccc(/C=N/NC(=O)CO)cc1)c1ccccc1 (stereo not drawn)	/	/	12	/	5	12
Cc1ccc(OCC(O)CN2CCN(c3ccccn3)CC2)c(C)c1 (stereo not drawn)	0	51*	-1	27	4	3
Clc1ccc(OCCn2ccnc2)c(Cl)c1	-2	31	7	28	5	3
CCOC(=O)c1snc(-c2ccc(F)cc2)c1N	66*	-9	2	-18	0	4
COc1cccc(CN(C(=O)c2cc3ccccc3oc2=O)C2CCS(=O)(=O)C2)c1 (stereo not drawn)	/	/	-4	/	6	5
Cc1ccc(NC(=O)C2CCN(S(=O)(=O)c3ccc4c(c3)OCCCO4)CC2)nc1	/	/	2	/	4	-3
COc1ccc(C(=O)NCC(=O)OCc2ccccc2F)cc1	2	-1	2	-27	4	3
SMILES	Mcl-1 Bim block	Mcl1 Noxa PPI	GLD-1 TGE inh	Mcl1 Bid PPI	Bcl-xL primary	MCL1 BIM primary
CC(C)NC(=O)c1ccc(COCC(F)(F)F)cc1	-3	17	-3	87*	5	1
COc1ccc(C2=CC3=C(Br)C(=O)C(C)(OC(=O)C4CCCC4)C(=O)C3=CO2)cc1 (stereo not drawn)	/	27	9	-44	31*	42*
CN(C)CCCOc1cccc(Oc2ccccc2)c1	-3	25	5	52*	4	1
Cc1ccc(NC(=O)CCn2cccc2)cc1C	-2	13	-2	60*	7	11
CCCCOc1ccc(N2C(=O)CC(NCc3ccncc3)C2=O)cc1 (stereo not drawn)	1	12	7	-23	3	-4
O=[N+]([O-])c1ccc2[nH]c3nc4ccccc4nc3c2c1	/	64*	-4	36	14	23
O=C(CN1C(=O)C2CCCCC2C1=O)OCC(=O)c1ccc(F)cc1 (stereo not drawn)	/	/	3	/	-3	-4
O=C(NC1CCCCC1)C1CC(=O)N(c2ccccc2)C1 (stereo not drawn)	/	/	2	/	-1	2
Cc1ccc(S(=O)(=O)Nc2nc3ccccc3nc2N2CCN(c3ccccc3F)CC2)cc1	-5	51*	8	4	2	3
COc1cccc2c(=O)c3ccccc3oc12	0	-11	-8	55*!	-5	-3
COc1ccc(C(=O)NC(C)c2nnc(SCC(=O)NC3CCCC3)n2C)cc1 (stereo not drawn)	/	/	12	/	-1	-3
CCOc1ccc(OCCNC(=O)c2ccc3c(c2)nnn3CC)cc1	/	/	3	/	/	/
COc1cccc(NC(=O)c2cc3ccccc3cc2OC)c1	/	/	1	/	-3	-3
COc1ccc(NC(=O)NCCCN2CCC(Cc3ccccc3)CC2)cc1	/	52*	0	-9	-1	5
CC(C)NS(=O)(=O)c1ccc(OCC(=O)Nc2ccc(F)cc2)cc1	58*	13	1	-11	4	4
CCCCC1(C)OC(=O)C(=Cc2ccc(-c3ccc(Cl)c(C(=O)O)c3)o2)C(=O)O1 (stereo not drawn)	/	28	-6	-1	5	1
CCOc1ccc(OCC)c(NC(=O)CN2CCN(c3cc(C)ccc3C)CC2)c1	-3	8	4	51*	-1	7
O=C(NC1CCC(O)CC1)c1cc(-c2ccco2)nc2ccccc12 (stereo not drawn)	0	55*	13	-43	15	39
CCN(CC)c1ccc(NC(=O)COC(=O)CCC(=O)c2ccc(F)cc2)cc1	-5	70*	1	-68	10	21
Nc1cc2nn(-c3ccccc3)nc2cc1Cl	0	66*	/	-83	/	/
Cc1noc(C)c1COc1ccccc1C(=O)N1CCN(c2cccc(C(F)(F)F)c2)CC1	/	/	0	/	2	-1
COc1ccc(N=Cc2c(O)n(-c3ccc(OC)cc3)c(=O)c3ccccc23)cc1	-2	46	-10	49	6	-4
COc1cc(O)c(C(=O)/C=C/c2ccccc2)c(OC)c1	/	20	8	-50	2	1
COc1ccc(-c2nn(-c3ccccc3)cc2/C=C(/C#N)C(N)=O)cc1[N+](=O)[O-]	-1	28	2	65*	2	9
COc1ccc(S(=O)(=O)Nc2ccc(C)cn2)cc1	/	/	-1	/	2	0
COc1cc(/C=N/NC(=O)CSc2cc(C)c(Br)cc2C)ccc1O	2	22	0	-18	6	6
